Test systems include SN12C renal; UO-31 renal; TK-10 renal; ACHN renal; CAKI-1 renal; A498 renal; MOLT-4 leukemia; RPMI-8226 leukemia; OVCAR-8 ovarian; OVCAR-4 ovarian; SK-OV-3 ovarian; IGROV1 ovarian; OVCAR-3 ovarian; HS 578T breast; NCI/ADR-RES ovarian; OVCAR-5 ovarian; EKVX NSCLC; CCRF-CEM leukemia; SR leukemia.
Common to all, as to experiment: NCI-60 one-dose screen, 48 h (100 = growth as untreated, 0 = no growth, -100 = all killed)
Common to all, as to details: 10 µM unless noted

About 83,000 compounds went through this panel and 20% of them were active in at least one assay; those are over-represented in the sample as a whole.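 Method: cells in 96-well plates; compound added at one concentration; 48 h incubation; percent growth measured; values under 10 scored active.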 Unmarked numbers belong to inactive results. Calls of active or inactive are those of the source.

With `O=[N+]([O-])c1ccc(NS(=O)(=O)c2ccc(Cl)c(Cl)c2)cc1`, the growth in the experiment on SN12C renal was 60.9%; with UO-31 renal, 70%; with TK-10 renal, 94.3%; with ACHN renal it was 94%; in the experiment with CAKI-1 renal, 65.2%; in the experiment with A498 renal it was 55.9%. The growth in the experiment with MOLT-4 leukemia is 81.3%; in the experiment on RPMI-8226 leukemia it was 35.6%; in the experiment on OVCAR-8 ovarian it was 79.2%; in the experiment on OVCAR-4 ovarian, 63.4%; in the experiment on SK-OV-3 ovarian, 94.3%; in the experiment on IGROV1 ovarian, 88.7%. The growth was 78.3% in the experiment on OVCAR-3 ovarian, 93.7% in the experiment with HS 578T breast and 83.2% in the experiment on NCI/ADR-RES ovarian.

In the case of `O=C1/C(=C/c2ccccc2Cl)CCc2ccccc21`, the growth with SN12C renal is 94.6%; with UO-31 renal, 97.4%; in the experiment with TK-10 renal it was 89.4%; with ACHN renal it was 112%; in the experiment with CAKI-1 renal, 81.8%; in the experiment with MOLT-4 leukemia it was 90.9%. The growth with RPMI-8226 leukemia is 95.4%; with OVCAR-8 ovarian, 96.7%; in the experiment with OVCAR-5 ovarian, 109%; with OVCAR-4 ovarian, 110%; in the experiment with SK-OV-3 ovarian, 116%; in the experiment with IGROV1 ovarian, 97.3%. The growth in the experiment with OVCAR-3 ovarian is 112%; in the experiment with HS 578T breast it was 99.1%; in the experiment with NCI/ADR-RES ovarian it was 102%.

As for `COc1cccc(N2CCN(CC(=O)N3CCN(c4nnc(-c5ccc(Cl)cc5)c(-c5ccc(Cl)cc5)n4)CC3)CC2)c1`, the growth was 57% in the experiment with EKVX NSCLC; 76.7% with SN12C renal; 93.8% in the experiment with TK-10 renal; 57.1% in the experiment with ACHN renal; 92.2% in the experiment with CAKI-1 renal; 55.4% with A498 renal. The growth was 43.2% in the experiment with CCRF-CEM leukemia; 28.4% with MOLT-4 leukemia; -37.2% (active) in the experiment on RPMI-8226 leukemia; 85.9% with OVCAR-5 ovarian; 57.9% in the experiment on OVCAR-4 ovarian; 95.6% with SK-OV-3 ovarian. The values for the growth in the experiment with OVCAR-3 ovarian, in the experiment on HS 578T breast and in the experiment with NCI/ADR-RES ovarian were 68.1%, 58.4% and 65.2%, respectively.

Regarding `COc1ccc(/C=C2\CCc3ccccc3C2=O)cc1`, the growth in the experiment on SN12C renal was 94.5%; with UO-31 renal, 87.5%; in the experiment with TK-10 renal it was 79.8%; in the experiment with ACHN renal it was 111%; with CAKI-1 renal, 50.8%; in the experiment with MOLT-4 leukemia, 73.9%. Also, the growth in the experiment on RPMI-8226 leukemia is 82.1%; in the experiment on OVCAR-8 ovarian it was 90%; with OVCAR-5 ovarian, 109%; in the experiment on SK-OV-3 ovarian, 102%; in the experiment with IGROV1 ovarian, 81.8%; with OVCAR-3 ovarian it was 89.6%. For the same compound, the results for the growth in the experiment with HS 578T breast and in the experiment on NCI/ADR-RES ovarian were 97.3% and 60.5%, respectively.

As for `COc1ccccc1-n1c(-c2ccc(O)cc2C)cn2c3c(=O)[nH]c(=O)n(C)c3nc12`, the growth in the experiment with SN12C renal is 75%; in the experiment on UO-31 renal, 74.2%; with CAKI-1 renal, 79.4%; with A498 renal it was 80.2%; in the experiment with CCRF-CEM leukemia it was 106%; with MOLT-4 leukemia, 81.4%. Moreover, the growth with SR leukemia was 90.8%; with RPMI-8226 leukemia it was 93%; with OVCAR-8 ovarian, 86.3%; in the experiment with OVCAR-5 ovarian, 86.9%; in the experiment on OVCAR-4 ovarian, 84.4%; in the experiment on SK-OV-3 ovarian, 65.8%. The growth was 21.9% in the experiment with IGROV1 ovarian, 50.2% in the experiment with HS 578T breast and 108% with NCI/ADR-RES ovarian.

Take `CCCCOP(=O)(OCCCC)C(C(=O)OCC)C(CC(=O)OCC)C(=O)OCC` (stereo unspecified): the growth with SN12C renal was 100%; in the experiment on UO-31 renal, 91.9%; in the experiment on ACHN renal, 93.2%; in the experiment with CAKI-1 renal it was 98.4%; in the experiment with A498 renal, 97.8%; in the experiment on MOLT-4 leukemia it was 109%. Moreover, the growth with SR leukemia is 128%; with RPMI-8226 leukemia, 109%; with OVCAR-8 ovarian it was 106%; with OVCAR-5 ovarian, 100%; in the experiment on SK-OV-3 ovarian, 105%; in the experiment on IGROV1 ovarian it was 112%. The growth is 123% with OVCAR-3 ovarian, 108% in the experiment on HS 578T breast and 113% in the experiment with NCI/ADR-RES ovarian.

Regarding `O=C(Nc1ccccc1S)c1ccccc1`, the growth with EKVX NSCLC was 94.6%; in the experiment with SN12C renal, 95.2%; in the experiment on UO-31 renal it was 91.8%; in the experiment with ACHN renal it was 104%; in the experiment with A498 renal, 86.5%; in the experiment with CCRF-CEM leukemia, 106%. The growth in the experiment with MOLT-4 leukemia was 82%; with SR leukemia it was 82.6%; with OVCAR-8 ovarian, 105%; with OVCAR-5 ovarian, 123%; in the experiment on OVCAR-4 ovarian, 98.4%; in the experiment on SK-OV-3 ovarian it was 115%. Further, the growth in the experiment with IGROV1 ovarian is 107%; in the experiment on OVCAR-3 ovarian, 112%; with HS 578T breast it was 103%; with NCI/ADR-RES ovarian, 98.1%.

Turning to `COc1cc(Cl)cc(-c2nn(-c3cccc(NC(=O)c4cc(C(F)(F)F)cc(C(F)(F)F)c4)c3)cc2-c2ccncc2)c1`, the growth in the experiment on SN12C renal is 69.8%; in the experiment with ACHN renal it was 58.2%; in the experiment on CAKI-1 renal, 68.6%; in the experiment with A498 renal, -1.74% (active); with CCRF-CEM leukemia, 57.1%; in the experiment on MOLT-4 leukemia, 55.3%. The growth with SR leukemia was 41%; in the experiment with RPMI-8226 leukemia it was 43.6%; in the experiment on OVCAR-8 ovarian it was 55.4%; with OVCAR-5 ovarian it was 83%; with OVCAR-4 ovarian it was 72.1%; in the experiment with SK-OV-3 ovarian, 83.4%. Further, the growth in the experiment with IGROV1 ovarian was 100%; with OVCAR-3 ovarian it was 25.5%; in the experiment with HS 578T breast it was 81.1%; with NCI/ADR-RES ovarian, 67.8%.

As to `O=CN1N=C(c2ccc(Cl)cc2)CC1c1cccc(Nc2ccnc3cc(Cl)ccc23)c1` (stereo unspecified), the growth was 30.3% in the experiment on EKVX NSCLC; 34.5% in the experiment with SN12C renal; 23% in the experiment on TK-10 renal; 31.5% in the experiment with ACHN renal; 9.76% (active) in the experiment with A498 renal; 13.6% with CCRF-CEM leukemia. Moreover, the growth was 4.5% (active) in the experiment on MOLT-4 leukemia; 1.88% (active) in the experiment with SR leukemia; 13.4% with RPMI-8226 leukemia; 12.6% in the experiment on OVCAR-8 ovarian; 34.6% in the experiment on OVCAR-5 ovarian; 29.2% in the experiment on OVCAR-4 ovarian. For the same compound, the growth in the experiment on SK-OV-3 ovarian was 19.2%; in the experiment on IGROV1 ovarian it was 34.4%; in the experiment on NCI/ADR-RES ovarian, 2.47% (active).

These data come from PubChem BioAssay (NCI).
